# Screening data: PubChem, National Center for Advancing Translational Sciences (NCATS)
# PNC assembly inh = High Content Assay for Compounds that inhibit the Assembly of the Perinucleolar Compartment; activity change (PNC), negative = inhibition, % at 10 µM; 3.1% of 140,000 active; PC3M PTB-GFP, PNC prevalence imaging, 16 h; stronger effect = lower value;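 active means readout at or below -70, meaning at least 70% loss of cells showing the perinucleolar compartment, a nuclear body marking cancer cells; inconclusive means readout between -30 and a set limit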;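 further: plate controls were DMSO wells for no effect and camptothecin positive control wells for full effect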
#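 PC3M cells stably expressing PTB-GFP, 750–1000 cells/well, treated 16 h at 37 °C with compound (23 nl of library stock), in duplicate. After paraformaldehyde fixation and Hoechst stain, imaged at 20x; PNC prevalence scored by image analysis.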
# ALDH1A1 inh = qHTS Assay for Inhibitors of Aldehyde Dehydrogenase 1 (ALDH1A1); Aldehyde dehydrogenase 1A1 (Homo sapiens), P00352; Purified ALDH1A1, NADH fluorescence, propionaldehyde substrate; Potency, µM (doses to about 75.3 µM), for the others: at the highest dose activity, negative = inhibition, most hits filed as inhibitors; 7.3% of 220,000 active;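 further: potency means the concentration at half of the fitted maximal effect; plate controls were no enzyme wells and a reference inhibitor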
# Target sequence (P00352 whole entry, looked up): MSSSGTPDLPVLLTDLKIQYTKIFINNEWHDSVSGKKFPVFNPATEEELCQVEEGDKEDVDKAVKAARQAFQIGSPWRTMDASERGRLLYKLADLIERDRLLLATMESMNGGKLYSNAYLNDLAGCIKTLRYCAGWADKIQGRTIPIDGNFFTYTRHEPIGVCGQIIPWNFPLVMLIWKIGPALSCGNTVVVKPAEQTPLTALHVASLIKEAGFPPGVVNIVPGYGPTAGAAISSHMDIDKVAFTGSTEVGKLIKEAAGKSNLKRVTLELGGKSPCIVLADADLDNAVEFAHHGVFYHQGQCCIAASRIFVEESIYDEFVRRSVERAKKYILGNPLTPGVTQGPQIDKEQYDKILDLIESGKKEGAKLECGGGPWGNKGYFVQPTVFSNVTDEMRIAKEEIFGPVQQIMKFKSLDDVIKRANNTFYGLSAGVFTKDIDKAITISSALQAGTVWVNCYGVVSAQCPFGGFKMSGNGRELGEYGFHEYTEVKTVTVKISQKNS
# Lamin A splicing = qHTS Assay for Modulators of Lamin A Splicing. 0.01% of 200,000 active. AID 1487, 2009. Potency, µM (doses to about 46.1 µM), without a hit: top-dose ratio change, negative = inhibition, most hits filed as inhibitors. HeLa LMNA splicing GFP/RFP minigene ratio, 48 h; active means well fitted inhibition curve with a large enough effect in the signal ratio, with a control signal flat, not every such curve was filed as active; inconclusive means small, poorly fitted or top-dose-only effect, or effect the other way, or a change in a side signal; the % refers to the signal ratio; further: potency means the concentration at half of the fitted maximal effect
#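 S3 HeLa stable clones carrying a lamin A-EGFP splicing minigene plus DsRed2 were seeded at 600 cells/well in Opti-MEM with 2% FBS, pin-dosed and incubated 48 h at 37°C. Acumen cytometry (488 nm) gave the GFP/RFP total-intensity ratio.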
# HPGD block = qHTS Assay for Inhibitors of HPGD (15-Hydroxyprostaglandin Dehydrogenase); 15-hydroxyprostaglandin dehydrogenase [NAD(+)] (Homo sapiens), P15428; purified HPGD, NADH fluorescence kinetic, PGE2 substrate; Potency, µM, for the others: at the highest dose activity change, negative = inhibition, most hits filed as inhibitors; 4.3% of 150,000 active; further: potency means the concentration at half of the fitted maximal effect
#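 20 nM HPGD preincubated 15 min at room temperature with compound in 50 mM Tris-HCl pH 8, 0.01% Tween 20. Started with 1 mM NAD+ and 30 uM prostaglandin E2; NADH fluorescence (360/450 nm) read 5 times over 30-s intervals, last minus first.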
# KinaseGlo FLuc = Counterscreen for Luciferase (Kinase-Glo TM) Inhibition; Potency, µM (highest dose often 38.3 µM), inactives show at the top dose activity change, negative = inhibition, most hits filed as inhibitors; Luciferin 4-monooxygenase (Photuris pensylvanica), Q27757; 0.28% of 200,000 active; Kinase-Glo luciferase, ATP luminescence, 8 min; AID 1379, 2008; active means well fitted inhibition curve with a large enough effect; inconclusive means small, poorly fitted or top-dose-only effect; further: potency means the concentration at half of the fitted maximal effect; nearly all actives have a fitted effect of over 60% in size
#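 Compound is pinned into ATP-containing buffer (10 uM ATP, imidazole pH 7.2, 7 mM MgCl2). Kinase-Glo luciferase reagent is then added. Light output is recorded following an 8-min room-temperature incubation.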
# Starred values were filed as active, the others as inactive; ? = inconclusive; . = no result shown; [ ] = remark or other dose. This is a sample that favours compounds with a hit; in the whole collection about 10% have one here. Unless noted, the call rests on the fitted dose curve; in most records, active means well fitted inhibition curve with a large enough effect (not every such curve was filed as active); inconclusive means small, poorly fitted or top-dose-only effect, or another doubt; inactive means no such curve, though single readings can be large or run the other way. Unless noted, on the % scale 0 is the no-effect control and ±100 the full control effect.
SMILES,PNC assembly inh,ALDH1A1 inh,Lamin A splicing,HPGD block,KinaseGlo FLuc
CCOC(=O)Cn1c(=O)c2c(nc(N3CCCCC3)n2Cc2ccccc2)n(C)c1=O,-23,14µM*,?,-10%,2%
CC(C)CCN1C(=O)c2ccc(C(=O)NCC3CCCO3)cc2C1=O (centres undefined),-2,4.5µM*,-2%,-16%,-1%
Cn1cc(CN2CCc3c([nH]c4ccccc34)C2C2CCCCC2)cn1 (centres undefined),.,13µM*,-1%[46 µM],.,-3%
O=C(c1ccc(-c2ccc([N+](=O)[O-])cc2)o1)N1CCCCC1,?,11µM*,?,7.1µM*,-5%
Cc1ccc(NC(=O)c2cc(NC(=O)C3CC=CCC3C(=O)O)ccc2N2CCOCC2)cc1Cl (centres undefined),41,1.8µM*,3%,-8%,1%
CS(=O)(=O)N1CCN(c2ccc(NC(=S)NC(=O)c3ccc4c(c3)OCO4)cc2)CC1,.,?,?,.,0%
Cn1c(=O)n(C)c2cc(/C=N/NC(=O)c3ccc(Cl)cc3Cl)ccc21,64,?,12%,?,0%
Cc1ccccc1CSCC(=O)NC(=O)NCc1ccco1,-95*,25µM*,5%,-29%,1%
CCN(CC)c1ccc2cc(-c3nc4sc5c(c4c(=O)[nH]3)CCC(C(C)(C)C)C5)c(=O)oc2c1 (centres undefined),.,.,3%[46 µM],.,.
O=C(NC1CCCC1)c1ccc(CSc2nc3ccncc3n2Cc2ccc(F)cc2)cc1,56,-7%,-11%,3.2µM*,12%
c1ccc2c(c1)-c1nc3ccccc3cc1[C@H]2N1CCOCC1,.,-1%[13.5 µM],.,-2%,1%[7.66 µM]
Cc1noc(C)c1-c1nccc(N(C)C)n1,.,-5%,-14%,.,.
CCCOCC(C)OCC(C)O (centres undefined),.,8%,.,-10%,.
CCOP(=O)(O)c1ccccc1OCCOCCOc1ccccc1P(=O)(O)OCC,?,4µM*,8%,2%,-2%
COc1cccc(NC(=O)c2ccccc2-c2nc(-c3cccc(C)c3)no2)c1,-139*,?,?,-11%,-3%
COc1ccccc1N1CCN(C(=O)c2ccccc2Oc2ccccc2)CC1,?,0.56µM*,-3%,-18%,2%
O=c1[nH]c(-c2ccco2)nc2sc3c(c12)CCCC3,-116*,?,-4%,?,-11%
Cc1ccc(-c2n[nH]c(=S)n2/N=C\c2ccco2)cc1,?,-6%,-2%,22µM*,2%
COc1ccc(CCNc2oc(COc3ccccc3F)nc2C#N)cc1,?,?,-10%,18µM*,0%
COC(=O)c1c(NC(=S)Nc2ccc(C(=O)N3CCOCC3)cc2)sc2c1CCC2,.,3.5µM*,.,.,-1%
COc1ccc(NC(=O)C2CCN(C(=O)c3cccs3)CC2)c(OC)c1,-8,2%,3%,1%,-6%
C[C@@](N)(C(=O)O)c1cccc(CC(=O)O)c1,.,2%,.,-9%,4%
COc1ccc(C(=O)/C(=C/c2cccs2)c2nc3ccccc3o2)cc1,68,2µM*,?,35µM*,-1%
Cc1cccc(CSc2nc3[nH]ncc3c(=O)[nH]2)c1,.,8.9µM*,-17%[46 µM],.,4%
COc1ccc(NC(=O)CSc2nnc(Cn3cnc4ccccc43)n2C)cc1,-2,-6%,-6%,3%,-4%
SMILES,PNC assembly inh,ALDH1A1 inh,Lamin A splicing,HPGD block,KinaseGlo FLuc
Cn1c(OCc2ccco2)nc2c1c(=O)n(Cc1ccc(Cl)c(Cl)c1)c(=O)n2C,28,25µM*,-18%,-16%,1%
O=C(O)C[C@H](Sc1ccccc1)c1ccccc1,.,5%[13.5 µM],.,-6%,-3%[7.66 µM]
COc1ccc(Br)cc1CNC(=O)Cn1c(=O)c2cccn2c2ccc(F)cc21,.,.,3%[46 µM],.,.
COc1ccc(-c2csc(NC(=O)CN3C(=O)CCC3=O)n2)cc1OC,44,1%,-16%,28µM*,4%
O=C(CSc1nnc(NC(=O)Cc2ccccc2)s1)NCC1CCCO1 (centres undefined),.,7%,7%[9.22 µM],.,2%
O=C(CN1C(=O)c2ccccc2C1=O)Nc1cccc2cccnc12,10,-5%,3%,-6%,1%
CCOC(=O)c1c(C)n(C)c2ccc(O)c(CN3CCC(C)CC3)c12,35,-8%,0%,2%,4%
Cc1noc(C)c1-c1ccc2ncnc(NCc3cccnc3)c2c1,.,1%,4µM*,.,.
O=C(c1cc(-c2cccs2)on1)N1CCN(c2ccc(F)cc2)CC1,-12,-6%,-17%,-16%,1%
COCCn1nnnc1CN1CCC(C)CC1,-100*,?,-4%,-7%,-4%
Cc1ccc(S(=O)(=O)Oc2ccc3c(c2)O/C(=C\c2cccnc2)C3=O)cc1,2,11µM*,0%,-25%,-6%
CO[C@@H]1COC(=O)CC=C[C@@H](C)[C@@H]2C=C[C@@H](O)[C@@H](COC(=O)C/C=C\[C@H]1C)O2,.,-6%[13.5 µM],.,.,.
COc1ccc(Cl)cc1NC(=O)CSc1nc(=O)[nH]c2c1CCC2,.,.,-19%[46 µM],.,.
O=C(NCc1cccnc1)/C(=C\c1ccc(-c2ccc(Cl)c(Cl)c2)o1)S(=O)(=O)c1ccccc1,-81*,-3%,?,?,5%
CN(C)C(=O)c1ccc(-c2nccc(-n3ccnc3)n2)cc1,.,6%,5%,.,.
CO[C@@H]1C[C@H](O[C@H]2[C@@H](C)[C@H](O[C@@H]3O[C@@H](C)C[C@@H](N(C)C)[C@@H]3OC(C)=O)[C@H](C)C[C@]3(CO3)C(=O)[C@H](C)[C@H](OC(C)=O)[C@H](C)[C@H](C)OC(=O)[C@@H]2C)O[C@H](C)[C@@H]1OC(C)=O,.,3%[20.9 µM],?,-5%,0%[17.1 µM]
On1c2c(c3c4nonc4ccc31)CCCC2,?,32µM*,-3%,16µM*,0%
Cc1ccc(/C([O-])=C(/C(=S)NCCN2CCOCC2)[n+]2ccccc2)cc1[N+](=O)[O-],.,22µM*,9%[46 µM],.,1%
CC(=O)N1CCN(CC(=O)Nc2ccccc2Sc2ccc(Cl)cc2)CC1,?,?,?,7%,4%
CC1=NOC(=O)/C1=C\c1ccc(-c2ccc(Br)cc2)o1,.,10µM*,.,.,-8%
O=C(c1ccccc1F)c1cc2c(cc1[N+](=O)[O-])OCCO2,.,11µM*,16%[46 µM],.,2%
